# Experimental data: PubChem BioAssay (Tox21)
# Results filed as inconclusive are left out. Values without a mark were called inactive. Calls of active or inactive are those of the source. Calls follow the shape of the dose curve; as a rule, active = well fitted cell-killing curve with a large enough effect in the repeat runs; inconclusive = weak or mixed curves, or effect the other way; inactive = flat fitted curve, though single readings scatter.
# Assay: cAMP Responsive Elements (CRE) small molecule agonists, cell-based qHTS assay: qHTS cell viability counter screen (AID 2060914); also: nearly all actives have a fitted effect of over 50% in size
# Conditions: CRE-bla HEK293T viability, CellTiter-Glo luminescence, 5 h; series mostly up to 92.4 µM; activity change, negative = cytotoxicity: at the top concentration
# Method in brief: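 CRE-bla HEK293T cells in 10% dialyzed FBS medium were exposed to compounds for 3 h at 37C after 18 h plating. CellTiter-Glo was then added in the same wells, and luminescence was read after 30 min at room temperature.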
# % is scaled to controls: 0 for no effect and ±100 for the full control effect; potency is read from the fitted curve at half-maximal effect.
Compound,"activity change, negative = cytotoxicity",Potency
Fc1ccccc1[C@@H](F)COC1CCC(Nc2ncnc3[nH]ncc23)CC1 (some centres not stated),-28.2%,
CCOc1ccc(NS(=O)(=O)c2ccc(N)cc2)nn1,-5.23% [at 42.5 µM],
COC(=O)/C=C(/C)N,0.436% [at 42.5 µM],
CC[C@H](C)COC(=O)/C=C/c1ccc(N=Cc2ccc(OC)cc2)cc1,-26%,
CCN(CC)c1ccc(C(=C2C=CC(=[N+](CC)CC)C=C2)c2cc(S(=O)(=O)O)ccc2S(=O)(=O)[O-])cc1,-13.7% [at 42.5 µM],
O=C(O)COC(=O)Cc1ccccc1Nc1c(Cl)cccc1Cl,10.3% [at 42.5 µM],
CN1CCN(Cc2cc(-c3ccc4[nH]c(=O)oc4c3)co2)[C@@H](c2ccc(F)cc2)C1,13.8%,
O=C(Nc1ccccc1)Nc1ccccc1,-21.4%,
CCCn1cnc2c1c(=O)n(CCCCC(C)=O)c(=O)n2C,1.72% [at 42.5 µM],
CC(C)(C)c1ccc(OCC2CO2)cc1 (configuration not stated),1.08%,
CCCCCCOC(=O)c1ccc(O)cc1,-17.8%,
CC(C)c1ccc(O)c(C(C)C)c1,-12.8%,
CC(C)CCCCCCOC(=O)c1ccc(C(=O)OCCCCCCC(C)C)c(C(=O)OCCCCCCC(C)C)c1,-7%,
CCN1CCCC1CNC(=O)c1cc(S(N)(=O)=O)ccc1OC (configuration not stated),-13.6%,
CCN(CC)CC(=O)OCC(=O)[C@@]1(O)CC[C@H]2[C@@H]3CCC4=CC(=O)CC[C@]4(C)[C@H]3[C@@H](O)C[C@@]21C,3.18% [at 42.5 µM],
CC(=O)[C@]1(O)Cc2c(O)c3c(c(O)c2[C@@H](O[C@H]2C[C@H](N)[C@H](O)[C@H](C)O2)C1)C(=O)c1ccccc1C3=O,12.2% [at 42.5 µM],
Nc1nc2ccc([N+](=O)[O-])cc2s1,-0.819%,
CCCCCCCCCCCCCCCC[N+](C)(C)CCN(Cc1ccc(OC)cc1)c1ncccn1,,26.6 µM (active)
Cc1cc(CCC(=O)OCCOCCOCCOC(=O)CCc2cc(C)c(O)c(C(C)(C)C)c2)cc(C(C)(C)C)c1O,-13.6%,
CNS(=O)(=O)CCc1ccc2[nH]cc(C3CCN(C)CC3)c2c1,5.34% [at 42.5 µM],
CC(C)NCC(O)COc1cccc2ccccc12 (configuration not stated),,inactive
CCN(CC)C(=S)SSC(=S)N(CC)CC,,inactive
